ABHD5-PLIN5 inh: blocks binding of human ABHD5 to perilipin-5. AID 602281. inhibition, % at 4 µM. actives 0.78% (n = 360,000). Split G. princeps luciferase complementation, luminescence, 4 h. Q00G26+Q8WTS1;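 active = inhibition above the mean inhibition across every tested compound plus 3 SD, cut at about 22% in these data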;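 also: 0% = DMSO only wells and the 100% control is not disclosed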
Target sequence (Q00G26 whole entry, looked up): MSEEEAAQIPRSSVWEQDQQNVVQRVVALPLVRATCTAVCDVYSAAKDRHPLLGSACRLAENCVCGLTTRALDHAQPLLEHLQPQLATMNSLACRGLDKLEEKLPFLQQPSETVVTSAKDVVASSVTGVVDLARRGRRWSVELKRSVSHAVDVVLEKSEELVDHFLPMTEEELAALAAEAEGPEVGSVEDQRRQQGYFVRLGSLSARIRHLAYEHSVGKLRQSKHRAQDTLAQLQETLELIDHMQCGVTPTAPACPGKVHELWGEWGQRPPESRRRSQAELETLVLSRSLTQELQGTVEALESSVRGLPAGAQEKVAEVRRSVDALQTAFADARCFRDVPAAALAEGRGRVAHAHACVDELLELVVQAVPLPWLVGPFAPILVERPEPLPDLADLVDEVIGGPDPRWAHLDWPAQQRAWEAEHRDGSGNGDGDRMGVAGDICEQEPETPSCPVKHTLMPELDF
Target sequence (Q8WTS1 whole entry, looked up): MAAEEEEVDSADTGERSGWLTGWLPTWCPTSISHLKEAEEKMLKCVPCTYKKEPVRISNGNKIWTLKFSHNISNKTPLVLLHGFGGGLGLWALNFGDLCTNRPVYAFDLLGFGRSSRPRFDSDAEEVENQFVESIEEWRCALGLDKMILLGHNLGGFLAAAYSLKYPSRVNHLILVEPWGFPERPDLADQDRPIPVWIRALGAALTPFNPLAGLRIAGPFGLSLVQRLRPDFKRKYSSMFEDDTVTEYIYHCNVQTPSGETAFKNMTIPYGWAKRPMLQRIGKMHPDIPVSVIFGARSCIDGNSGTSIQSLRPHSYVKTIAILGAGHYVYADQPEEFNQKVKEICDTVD
rCAG RNA binder: molecules binding r(CAG) RNA repeats. r(CAG) RNA repeat, TO-PRO-1 dye displacement fluorescence. actives 1.3% (n = 370,000). inhibition, % at 3 µM;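 active = inhibition above the plate cutoff, the mean of all test compounds on that plate plus 3 SD, cut at about 35% in these data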;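 also: 0% = DMSO alone and 100% = 100 µM mitoxantrone as full dye displacement; higher means more dye released from RNA so lower well fluorescence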
Rtt109 Vps75: C. albicans Rtt109 histone acetyltransferase inhibition | purified Rtt109/Vps75, ThioGlo CoA-SH fluorescence, 4 h | actives 0.16% (n = 330,000) | inhibition, % at 34.9 µM | AID 540336;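 active = inhibition of at least 50% in every replicate; inconclusive = best replicate reaches 50% inhibition but some replicates fall short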
ALR inh: human ALR oxidase inhibition via reduced H2O2; P55789; purified ALR, DTT oxidation, H2O2 HRP-luminol luminescence; inhibition, % (concentration not given with the values); actives 3.8% (n = 290,000); AID 485317;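 active = mean replicate inhibition above about 79%, with every replicate also reaching it, limit read from the data; inconclusive = only one of the two criteria met; inactive = mean below limit and not every replicate reaching it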
LANA-H2B inh: blocks KSHV LANA binding to histone H2A/H2B | Q9QR71 | cell-free LANA-H2A/H2B peptide, fluorescence polarization | inhibition, % (no concentration beside the values) | actives 0.6% (n = 320,000); in the data active = inhibition mostly above about 10%, no sharp cut-off; inactive = mostly below about 6.7%
PRMT1 FP inh: inhibitors of human PRMT1. recombinant PRMT1, activity-based probe fluorescence polarization. inhibition, % at 2.79 µM. actives 1.3% (n = 370,000). Q99873;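 active = inhibition above about 21% made by adding two undisclosed values, limit read from the data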
Active calls of the source: *. Hits are enriched below; roughly 5.9% of the tested compounds scored in any of these assays.

Results for Oc1ccccc1N1CCN(c2ncccn2)CC1 ?
ABHD5-PLIN5 inh: -0.4; rCAG RNA binder: -0.4; Rtt109 Vps75: -0.8; ALR inh: 99.0*; LANA-H2B inh: -3.1; PRMT1 FP inh: 0.9

Results for COc1ccc(S[C@]2(C(=O)N3CCN(c4ncccn4)CC3)CC(=O)N(C(=O)/C=C/c3ccccc3)[C@@H]2c2ccc(OC)cc2)cc1 ?
rCAG RNA binder: 14.1; PRMT1 FP inh: 4.3

How did COc1cccc(CNC(=O)[C@@H]2CCCN2C(=O)[C@H]2CCCCN2C(=O)c2ccccc2C)c1 do in these assays?
ABHD5-PLIN5 inh: 2.4; rCAG RNA binder: -3.5; PRMT1 FP inh: 0.5

Results for Cc1ccc(S(=O)c2snnc2C)cc1 (stereo not given) ?
ABHD5-PLIN5 inh: -3.9; rCAG RNA binder: -1.2; Rtt109 Vps75: -11.4; LANA-H2B inh: 0.3; PRMT1 FP inh: 0.9

How did COC(=O)c1sc(-c2cccs2)cc1NC(=O)/C=C/C(=O)O do in these assays?
ABHD5-PLIN5 inh: 7.9; rCAG RNA binder: 11.2; Rtt109 Vps75: 9.0; ALR inh: 98.0*; LANA-H2B inh: 8.4; PRMT1 FP inh: 3.1

How did O=[N+]([O-])c1ccc(-c2ccc(/C=N/O)o2)cc1 do in these assays?
ABHD5-PLIN5 inh: 0.8; rCAG RNA binder: 14.8; ALR inh: 58.4; LANA-H2B inh: 1.0; PRMT1 FP inh: 3.3

What do the screens show for `CC(C)c1ccc(CNc2ccc(N3CCOCC3)cc2)cc1`?
ABHD5-PLIN5 inh: -16.7; rCAG RNA binder: 4.5; Rtt109 Vps75: 1.3; ALR inh: 98.5*; LANA-H2B inh: 3.9; PRMT1 FP inh: 3.7

How did O=C(NC(=S)N1CCN(c2ccccc2)CC1)c1c(F)cccc1F do in these assays?
ABHD5-PLIN5 inh: -2.4; rCAG RNA binder: -1.6; Rtt109 Vps75: -1.3; ALR inh: 98.8*; LANA-H2B inh: -1.1; PRMT1 FP inh: -6.4

How did Cc1cc(NCc2ccccn2)n2ncc(-c3ccc(Cl)cc3)c2n1 do in these assays?
ABHD5-PLIN5 inh: 1.1; rCAG RNA binder: 3.8; Rtt109 Vps75: -3.4; ALR inh: 56.0; LANA-H2B inh: 0.1; PRMT1 FP inh: -1.8

How did CCc1c(C(=O)NNC(=S)Nc2ccc(S(=O)(=O)Nc3ncccn3)cc2)csc1C do in these assays?
ABHD5-PLIN5 inh: 4.9; rCAG RNA binder: 22.7; Rtt109 Vps75: 3.2; ALR inh: 98.0*; LANA-H2B inh: 3.9; PRMT1 FP inh: -1.4

How did CCC(c1nnnn1C1CCCC1)N1CCN(c2ccccc2)CC1 (stereo not given) do in these assays?
ABHD5-PLIN5 inh: -4.0; rCAG RNA binder: -5.6; Rtt109 Vps75: -3.4; ALR inh: 98.6*; LANA-H2B inh: 1.1; PRMT1 FP inh: 3.9

Results for CCCN1C(=O)c2[nH]nc(-c3ccccc3)c2C1c1ccc(F)cc1 (stereo not given) ?
rCAG RNA binder: 0.4; PRMT1 FP inh: 22.3*

How did Nc1ccc(CSc2ccccc2)cc1 do in these assays?
ABHD5-PLIN5 inh: 0.1; rCAG RNA binder: 1.6; Rtt109 Vps75: -0.5; PRMT1 FP inh: -0.3

What do the screens show for `Cc1cc(N2CCN(C(=O)OC(C)(C)C)C[C@@H]2C)ccc1N1CCS(=O)(=O)CC1`?
rCAG RNA binder: 1.3; PRMT1 FP inh: -0.2

Results for O=C(NCC(=O)N1CCCCC1)c1ccc2ccccc2c1 ?
ABHD5-PLIN5 inh: 6.6; rCAG RNA binder: -5.9; Rtt109 Vps75: 51.7*; ALR inh: 0.9; LANA-H2B inh: -1.8; PRMT1 FP inh: 0.4

Results for Cc1ccc(-n2c(SCC(=O)Nc3cc(C)on3)nc3c(c2=O)SC(C)C3)cc1 (stereo not given) ?
ABHD5-PLIN5 inh: -0.8; rCAG RNA binder: 1.5; Rtt109 Vps75: -10.0; ALR inh: 90.5*; LANA-H2B inh: 7.1; PRMT1 FP inh: -2.9

Results for CSc1nc2ccc(Nc3nc(N4CCOCC4)nc(N4CCOCC4)n3)cc2s1 ?
ABHD5-PLIN5 inh: -0.8; rCAG RNA binder: 7.7; Rtt109 Vps75: 12.3; ALR inh: 98.3*; LANA-H2B inh: -0.7; PRMT1 FP inh: -3.2

Results for COC(=O)[C@H](C(C)C)N(CCCc1cn(CC2CCCCC2)nn1)S(=O)(=O)c1ccc(F)cc1Br ?
rCAG RNA binder: 0.7; PRMT1 FP inh: -3.4

Results for CCc1ccccc1NC(=O)CNCC(=O)Nc1ccccc1CC ?
ABHD5-PLIN5 inh: 1.7; rCAG RNA binder: -7.5; Rtt109 Vps75: 2.7; LANA-H2B inh: 3.0; PRMT1 FP inh: -0.6
